Values joined by “and” are separate entries in the source; they are usually repeats but may differ in a detail not shown here. Identical values can stand only once. Results filed as inconclusive are left out. A call without a number means that no potency is given here. The source holds several records for some structures; these can differ, active in one and inactive in another. Active and inactive are the calls of the source. The call rests on the fitted dose curve.
experiment: qHTS assay to identify small molecule agonists of the progesterone receptor (PR) signaling pathway - cell viability counter screen (AID 1346799); conditions: PR-UAS-bla HEK293T viability, CellTiter-Glo luminescence, 16 h; series mostly up to 92.4 µM; activity change, negative = cytotoxicity: at the top concentration; further: nearly all actives have a fitted effect of over 45% in size
Text: National Center for Advancing Translational Sciences [NCATS]
NIH Chemical Genomics Center [NCGC]
U.S. Environmental Protection Agency [EPA]
National Institutes of Environmental Health Sciences [NIEHS]
National Toxicology Program [NTP]
U.S. Food and Drug Administration [FDA]
Progesterone receptor (PR), a nuclear hormone receptor, plays an important role in development, metabolic homeostasis and reproduction. It is activated by the steroid hormone progesterone. Endocrine disrupting chemicals (EDCs) and their interactions with steroid hormone receptors like PR causes disruption of normal endocrine function. To identify the compounds that stimulate PR signaling, a PR-UAS-bla GripTite cell line i.e. PR-UAS-bla HEK293T (Invitrogen, Carlsbad, CA, USA) containing a beta-lactamase reporter gene under the control of an UAS response element was used to screen Tox21 10K compound library. The cytotoxicity of the Tox21 compound library against the PR-bla cell line was tested in parallel by measuring the cell viability using CellTiter-Glo assay in the same wells.
Tox21 Assay Protocol Summary:
PR-UAS-bla HEK293T cells were dispensed at 3,000 cells/5 uL of assay medium containing 2% charcoal stripped FBS per well into black wall/clear-bottom 1536-well plates using a Multidrop Combi (ThermoFisher Scientific, Waltham, MA) dispenser. After the assay plates were incubated at a 37C and 5% CO2 for 6 hr, 23 nL of compounds dissolved in DMSO, positive controls or DMSO only was transferred to the assay plate by a Pintool station (Kalypsys, San Diego, CA). The plates were incubated at 37C and 5% CO2 for 16 hr. Then 1 uL of LiveBLAzer B/G FRET substrate was added using a Flying Reagent Dispenser (FRD, Aurora Discovery, San Diego, CA), the plates were incubated at room temperature for 2 hours, and fluorescence intensity was measured by an Envision plate reader (PerkinElmer, Shelton, CT). For cell viability readout that measures cytotoxicity, 4 uL/well of CellTiter-Glo reagent was added into the assay plates using a FRD. After 30 min incubation at room temperature, the luminescence intensity in the plates was measured using a ViewLux (PerkinElmer) plate reader.
Potency means the concentration at half of the fitted maximal effect.

Question: For `CCC(Cc1c(I)cc(I)c(N)c1I)C(=O)O` (stereo not given), which “activity change, negative = cytotoxicity” value is on record?
Answer: 1.97% (inactive)

Question: With `C1COCCN1` as the compound, how does the Potency read?
Answer: inactive

Question: With `CC1(C)C(C=C(Cl)Cl)C1C(=O)OCc1cccc(Oc2ccccc2)c1` (stereo not given) as the compound, how does the “activity change, negative = cytotoxicity” value read?
Answer: 5% (inactive)

Question: For `Nc1ccc2c(O)cc(S(=O)(=O)O)cc2c1`, which Potency is on record?
Answer: inactive and 9.69 µM (active)

Question: With `CN(C)C` as the compound, how does the Potency read?
Answer: inactive

Question: For `Oc1c(Cl)ccc(Cl)c1Cl`, which Potency is on record?
Answer: inactive

Question: For `Cc1ccc(C)c(O)c1`, which Potency is on record?
Answer: inactive

Question: For `CCC/C=C/C=O`, which Potency is on record?
Answer: inactive

Question: With `CC(=O)[C@@]1(O)CC[C@H]2[C@@H]3C[C@H](C)C4=CC(=O)C=C[C@]4(C)[C@@]3(F)[C@@H](O)C[C@@]21C` as the compound, how does the “activity change, negative = cytotoxicity” value read?
Answer: 4.41% (inactive)

Question: With `FC(F)(F)C(Cl)Br` (stereo not given) as the compound, how does the Potency read?
Answer: inactive

Question: With `CC(=O)OC(C)C` as the compound, how does the Potency read?
Answer: inactive

Question: With `CC1(C)OC(=O)NC1=O` as the compound, how does the Potency read?
Answer: inactive

Question: Which Potency does the source give for `O=C1OC2(c3ccccc31)c1cc(I)c(O)c(I)c1Oc1c2cc(I)c(O)c1I` here?
Answer: inactive

Question: For `O=C1CCc2ccccc2O1`, which “activity change, negative = cytotoxicity” value is on record?
Answer: -4.46% (inactive)

Question: With `C1CN(SSN2CCOCC2)CCO1` as the compound, how does the Potency read?
Answer: inactive

Question: With `O=Cc1ccccc1C=O` as the compound, how does the Potency read?
Answer: inactive

Question: Which Potency does the source give for `C=C[C@@]1(C)CC(=O)[C@]2(O)[C@@]3(C)[C@@H](O)CCC(C)(C)[C@@H]3[C@H](O)[C@H](OC(C)=O)[C@@]2(C)O1` here?
Answer: 12.2 µM (active) and 16.8 µM (active)

Question: With `c1ccc2cc3ccccc3cc2c1` as the compound, how does the Potency read?
Answer: inactive

Question: With `CCOC(=O)C(C)Oc1ccc(Oc2cnc3cc(Cl)ccc3n2)cc1` (stereo not given) as the compound, how does the Potency read?
Answer: inactive

Question: For `CN(Cc1cnc2nc(N)nc(N)c2n1)c1ccc(C(=O)N[C@@H](CCC(=O)O)C(=O)O)cc1`, which Potency is on record?
Answer: inactive

Question: Which Potency does the source give for `CC(=O)Oc1c(C)c(C)c2c(c1C)CC[C@@](C)(CCC[C@H](C)CCC[C@H](C)CCCC(C)C)O2` here?
Answer: inactive

Question: Which Potency does the source give for `C=C[Si](OCCOC)(OCCOC)OCCOC` here?
Answer: inactive

Question: For `O=C(O)COCCN1CCN(C(c2ccccc2)c2ccc(Cl)cc2)CC1` (stereo not given), which “activity change, negative = cytotoxicity” value is on record?
Answer: 9.65% (inactive)

Question: Which “activity change, negative = cytotoxicity” value does the source give for `COc1cc([C@H]2Oc3cc([C@H]4Oc5cc(O)cc(O)c5C(=O)[C@@H]4O)ccc3O[C@@H]2CO)ccc1O` here?
Answer: 4.55% [at 42.5 µM] (inactive)

Question: Which Potency does the source give for `OCCNCCO` here?
Answer: inactive

Question: With `CNC[C@H](O)c1ccc(O)c(O)c1` as the compound, how does the Potency read?
Answer: inactive

Question: Which Potency does the source give for `CCCCCCCC/C=C\CCCCCCCC(=O)O` here?
Answer: inactive

Question: Which “activity change, negative = cytotoxicity” value does the source give for `CCCN1C=CN(C)C1` here?
Answer: 8.11% (inactive)

Question: Which Potency does the source give for `NC[C@H](O)c1ccc(O)c(O)c1` here?
Answer: inactive

Question: For `OC[C@@H](O)[C@@H](O[C@@H]1O[C@H](CO)[C@H](O)[C@H](O)[C@H]1O)[C@H](O)[C@@H](O)CO`, which Potency is on record?
Answer: inactive

Question: For `Oc1ccc(C(c2ccc(O)cc2)C(Cl)(Cl)Cl)cc1`, which “activity change, negative = cytotoxicity” value is on record?
Answer: -1.83% (inactive)

Question: With `C[C@]12C=CC(=O)C=C1CC[C@H]1[C@@H]3C[C@@H](O)[C@](O)(C(=O)CO)[C@@]3(C)C[C@H](O)[C@@]12F` as the compound, how does the “activity change, negative = cytotoxicity” value read?
Answer: 12% (inactive)

Question: For `Cc1ccc(S(=O)(=O)NCl)cc1`, which Potency is on record?
Answer: inactive

Question: Which Potency does the source give for `CCc1cccc2c3c([nH]c12)C(CC)(CC(=O)O)OCC3` (stereo not given) here?
Answer: inactive

Question: With `Brc1nc2ccccc2s1` as the compound, how does the Potency read?
Answer: inactive

Question: Which Potency does the source give for `C=CC(C)(O)CCC=C(C)C` (stereo not given) here?
Answer: inactive

Question: Which Potency does the source give for `O=C(O)CCCCCCCCCCCC(=O)O` here?
Answer: inactive

Question: Which Potency does the source give for `CCCCCCCCCCCCO` here?
Answer: inactive

Question: With `CC/C(=C(/CC)c1ccc(O)cc1)c1ccc(O)cc1` as the compound, how does the “activity change, negative = cytotoxicity” value read?
Answer: -23.1% [at 42.5 µM] (inactive)

Question: With `CC1=CC(C)(C)Nc2ccccc21` as the compound, how does the “activity change, negative = cytotoxicity” value read?
Answer: -5.14% (inactive)
